Inconclusive results are not listed. The source made the active and inactive calls. Calls follow the shape of the dose curve; as a rule, active = well fitted cell-killing curve with a large enough effect; inconclusive = small, poorly fitted or top-dose-only effect, or effect the other way; inactive = no such curve, though single readings can be large or run the other way.
Assay: Cell Viability - LYMP2-004 (AID 966);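 also: plate controls were DMSO only for no effect and tetraoctylammonium bromide control for full effect; nearly all actives have a fitted effect of over 65% in size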
Conditions: LYMP2-004 lymphoblastoid cell viability, qHTS; series mostly up to 92.2 µM; activity change, negative = cytotoxicity: at the top concentration
Excerpt: NIH Chemical Genomics Center [NCGC]
NIH Molecular Libraries Screening Centers Network [MLSCN]
National Institutes of Environmental Health Sciences [NIEHS]
National Toxicology Program [NTP]
We have developed a 1536-well cell-based assay for quantitative high throughput screening (qHTS) against a number of cell lines to determine in vitro cytotoxicity of small molecules. This particular assay uses a human lymphoblastoid cell line (LYMP2-004) purchased from Coriell Institute for Medical Research.
NCGC Assay Protocol Summary:
The CellTiter-Glo luminescent cell viability assay (Promega) is a homogeneous method to measure the number of viable cells in culture. The end point readout of this assay is based on quantitation of intracellular ATP, an indicator of metabolic activity, using the luciferase reaction. Luciferase catalyzes the oxidation of beetle Luciferin to oxyluciferin and light in the presence of ATP. The luminescent signal is proportional to amount of ATP present.
Using the CellTiter-Glo luminescent cell viability assay, the amount of cellular ATP was measured in the lymphoblastoid cell line with complete culture medium following compound treatment for 24 hours. The assay was performed in opaque white Kalypsys 1536-well plates. In the screen, tetraoctylammonium bromide was used as positive control. Library compounds were measured for their ability to cause acute toxicity in the cell line, as reflected by a decrease in intracellular ATP levels, in a concentration-dependent manner. […] AC50 values were determined from concentration-response data modeled with the standard Hill equation.
qHTS protocol for CellTiter Glo lymphoblastoid cellular assay
[Step] [Parameter] [Value] [Description]
1. Reagent; 5 uL; 2500 lymphoblastoid cells/well
2. Time; 5 hr; 37 C incubation
4. Controls; 23 nL; Tetraoctylammonium bromide 6.4pM to 92 uM
5. Time; 24 hr; 37 C incubation
6. Reagent; 5 uL; CellTiter Glo reagent
7. Time; 30 min; Room Temperature
8. Detection; Luminescence; Viewlux plate reader
Keywords: cell viability, cytotoxicity, lymphoblastoid cell line, luminescence, NTPHTS, NTPHTS_NCGC, NIEHS, DSSTox, MLSMR, MLSCN, NIH Roadmap, qHTS, NCGC

| SMILES | activity change, negative = cytotoxicity | outcome |
| --- | --- | --- |
| NCCNCCNCCNCCN | 0.918% (inactive) | – |
| Nc1ccc(S(=O)(=O)Nc2nccs2)cc1 | 11.9% (inactive) | – |
| C[C@]12C[C@H](O)[C@H]3[C@@H](CCC4=CC(=O)CC[C@@]43C)[C@@H]1CC[C@@H]2C(=O)CO | -4.77% (inactive) | – |
| CCCCOC(=O)c1ccc(O)cc1 | 12.1% (inactive) | – |
| Cc1cc(CC(=O)O)n(C)c1C(=O)c1ccc(Cl)cc1 | 16.3% (inactive) | – |
| NC(=O)c1ncn([C@@H]2O[C@H](CO)[C@@H](O)[C@H]2O)n1 | -22.3% (inactive) | – |
| CC1(C)[C@@H]2CC[C@@]1(C)C(=O)C2 | 14.3% (inactive) | – |
| COc1ccccc1O | – | inactive |
| Cc1cc2nc3c(=O)[nH]c(=O)nc-3n(C[C@H](O)[C@H](O)[C@H](O)CO)c2cc1C | 2.79% (inactive) | – |
| O=C1O[C@H]([C@@H](O)CO)C(O)=C1O | -2.52% (inactive) | – |
| O=C1c2c(O)cccc2Cc2cccc(O)c21 | -22.3% (inactive) | – |
| CCCCCCCCCCCCOS(=O)(=O)O | 2.14% (inactive) | – |
| [Cl][In]([Cl])[Cl] | 11.6% (inactive) | – |
| NC(=O)N/N=C/c1ccc([N+](=O)[O-])o1 | -23.2% (inactive) | – |
| NCCNCCNCCN | 16.7% (inactive) | – |

— PubChem BioAssay (NCATS)
